We go through seven compounds from PubChem BioAssay.

Structures are written as SMILES. Activity calls are given as the source filed them.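 Rule for the calls, unless noted: active = normalized viability below 100% at a tested concentration; inactive = the rest.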

Test [1] addresses 6-phosphogluconate dehydrogenase, decarboxylating (Homo sapiens) (UniProt P52209). Put plainly: inhibition of human phosphogluconate dehydrogenase – biochemical, recombinant enzyme, NADPH absorbance, primary screen (AID 1159550;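 active = at least 20% inhibition of 6-phosphogluconate dehydrogenase activity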). Conditions: recombinant 6PGD, NADPH absorbance 341 nm; at 10 µM; stronger effect = higher value.
Test [2] can be described thus: drug combination growth inhibition, ovarian cancer – cell-based, oncology-focused library, rucaparib conditional, profiling panel (AID 1508598). Conditions: patient-derived ovarian cancer cells, CellTiter-Glo viability, 144 h, stronger effect = lower value. (Cellular ATP, detected with luciferase, serves as a proxy for viable cell number.)
Test [3] in a line: EMT-state selective cytotoxicity in co-culture – imaging, PC-3E GFP, TEM4-18 mCherry, primary screen (AID 1345086;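 active = compounds killing one labelled cell type while sparing the other, by normalised counts and ratio limits, not self-fluorescent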;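 for all read-outs here: cells exposed to compound for 72 h before imaging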;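 for red/green cell ratio (normalised): normalised mesenchymal count divided by normalised epithelial count so high means epithelial killing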). Conditions: PC-3E GFP / TEM4-18 mCherry co-culture, imaging cell counts, at 1 µM; for red/green cell ratio (normalised): actives lie on both sides, counts scaled to control wells, 1 = unselective.
Test [4] is described as follows: P. berghei load reduction in hepatocytes – cell-based, HepG2, luciferase luminescence, HepG2 viability, primary screen (AID 624349; in the data active = parasite load remaining mostly below about 12%, no sharp cut-off; inactive = mostly above about 10%;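 note: 100% = mean of DMSO negative control wells on the same plate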). Conditions: P. berghei liver stage in HepG2, luciferase luminescence, concentration not given here; parasite load remaining: stronger effect = lower value; viability: measured here: HepG2 viability without parasites.
A short description of test [5]: signal quenchers or enhancers, Cy5 substrate/SSB – biochemical, NIH Clinical Collection, E. coli SSB, artefact control for HCV NS3 helicase inhibitor project (AID 743268; call rule not given here). Conditions: Cy5-oligo bound E. coli SSB, fluorescence interference.
Test [6] concerns Hepatitis C virus NS3 helicase. Put plainly: blockers of NS3h binding to DNA – biochemical, fluorescence polarization, NIH Clinical Collection, primary screen (AID 743270; call rule not given here). Conditions: NS3 helicase binding to Cy5-dT15 DNA, stronger effect = higher value, concentration not given here.
In test [7] the target is Single-stranded DNA-binding protein (Escherichia coli (strain K12)) (UniProt P0AGE0). As to the kind of experiment: SSB-ssDNA binding inhibitors – biochemical, fluorescence polarization, NIH Clinical Collection, counter-screen for HCV NS3 helicase inhibitor project (AID 743271; in the data active = inhibition above about 28%). Conditions: E. coli SSB-DNA binding, stronger effect = higher value, concentration not given here. Background: Fluorescence polarisation rises when a labelled molecule tumbles more slowly, as on binding a larger partner.

The nature of test [8]: compounds distorting NS3 helicase fluorescence signal – biochemical, NIH Clinical Collection, artefact control for HCV NS3 helicase inhibitor project (AID 743272; call rule not given here;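 note: HCV NS3 helicase with a Cy5 labelled single stranded DNA probe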). The following applies: fluorescence interference counterscreen, HCV NS3 helicase assay; stronger effect = lower value. (The purpose of a counterscreen is to sort out artefacts and off-target activity.)
Test [9] in a line: modulation of C. elegans fzo-1 (AID 1259413; call rule not given here;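 note: fzo-1 mutant C. elegans worms in liquid wells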). The following applies: C. elegans fzo-1 modulator screen, mean read-out; stronger effect = higher value.
Test [10] in a line: viability loss with induced miR-34 in A549 – imaging, A549 dox-inducible miR-34, nuclei and caspase counts, primary screen (AID 1347080;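 active = compounds whose cell count with miR-34 switched on is under 0.7 times the count with it off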). Conditions: A549 miR-34 inducible, Hoechst nuclei count, 48 h.
[11] abbreviates: at 0.000305 µM, OCI-C5x cells, with rucaparib 10 µM, 100% = cells with rucaparib alone.
[12] abbreviates: at 0.000305 µM, OCI-C5x cells, without rucaparib.
Where [13] appears, read: at 0.000305 µM, OCI-P5x cells, with rucaparib 20 µM, 100% = cells with rucaparib alone.
Setting [14] is: at 0.000305 µM, OCI-P5x cells, without rucaparib.
Where [15] appears, read: at 0.00122 µM, OCI-C5x cells, with rucaparib 10 µM, 100% = cells with rucaparib alone.
[16] abbreviates: at 0.00122 µM, OCI-C5x cells, without rucaparib.
Where [17] appears, read: at 0.00122 µM, OCI-P5x cells, with rucaparib 20 µM, 100% = cells with rucaparib alone.
Where [18] appears, read: at 0.00122 µM, OCI-P5x cells, without rucaparib.
The mark [19] stands for this setting: at 0.00488 µM, OCI-C5x cells, with rucaparib 10 µM, 100% = cells with rucaparib alone.
Setting [20] is: at 0.00488 µM, OCI-C5x cells, without rucaparib.
The mark [21] stands for this setting: at 0.00488 µM, OCI-P5x cells, with rucaparib 20 µM, 100% = cells with rucaparib alone.
Setting [22] is: at 0.00488 µM, OCI-P5x cells, without rucaparib.
Setting [23] is: at 0.0195 µM, OCI-C5x cells, with rucaparib 10 µM, 100% = cells with rucaparib alone.
[24] abbreviates: at 0.0195 µM, OCI-C5x cells, without rucaparib.
The mark [25] stands for this setting: at 0.0195 µM, OCI-P5x cells, with rucaparib 20 µM, 100% = cells with rucaparib alone.
[26] abbreviates: at 0.0195 µM, OCI-P5x cells, without rucaparib.
Where [27] appears, read: at 0.0781 µM, OCI-C5x cells, with rucaparib 10 µM, 100% = cells with rucaparib alone.
Where [28] appears, read: at 0.0781 µM, OCI-C5x cells, without rucaparib.
Setting [29] is: at 0.0781 µM, OCI-P5x cells, with rucaparib 20 µM, 100% = cells with rucaparib alone.
[30] abbreviates: at 0.0781 µM, OCI-P5x cells, without rucaparib.
[31] abbreviates: at 0.313 µM, OCI-C5x cells, with rucaparib 10 µM, 100% = cells with rucaparib alone.
Where [32] appears, read: at 0.313 µM, OCI-C5x cells, without rucaparib.
[33] abbreviates: at 0.313 µM, OCI-P5x cells, with rucaparib 20 µM, 100% = cells with rucaparib alone.
Where [34] appears, read: at 0.313 µM, OCI-P5x cells, without rucaparib.
The mark [35] stands for this setting: at 1.25 µM, OCI-C5x cells, with rucaparib 10 µM, 100% = cells with rucaparib alone.
Where [36] appears, read: at 1.25 µM, OCI-C5x cells, without rucaparib.
Where [37] appears, read: at 1.25 µM, OCI-P5x cells, with rucaparib 20 µM, 100% = cells with rucaparib alone.
Setting [38] is: at 1.25 µM, OCI-P5x cells, without rucaparib.
[39] abbreviates: at 5 µM, OCI-C5x cells, with rucaparib 10 µM, 100% = cells with rucaparib alone.
Where [40] appears, read: at 5 µM, OCI-C5x cells, without rucaparib.
The mark [41] stands for this setting: at 5 µM, OCI-P5x cells, with rucaparib 20 µM, 100% = cells with rucaparib alone.
Setting [42] is: at 5 µM, OCI-P5x cells, without rucaparib.
Setting [43] is: measured here: epithelial PC-3E GFP cell survival.
Where [44] appears, read: measured here: mesenchymal TEM4-18 mCherry cell survival.

Chain of 6-phosphogluconate dehydrogenase, decarboxylating (Homo sapiens) (P52209 whole entry, looked up): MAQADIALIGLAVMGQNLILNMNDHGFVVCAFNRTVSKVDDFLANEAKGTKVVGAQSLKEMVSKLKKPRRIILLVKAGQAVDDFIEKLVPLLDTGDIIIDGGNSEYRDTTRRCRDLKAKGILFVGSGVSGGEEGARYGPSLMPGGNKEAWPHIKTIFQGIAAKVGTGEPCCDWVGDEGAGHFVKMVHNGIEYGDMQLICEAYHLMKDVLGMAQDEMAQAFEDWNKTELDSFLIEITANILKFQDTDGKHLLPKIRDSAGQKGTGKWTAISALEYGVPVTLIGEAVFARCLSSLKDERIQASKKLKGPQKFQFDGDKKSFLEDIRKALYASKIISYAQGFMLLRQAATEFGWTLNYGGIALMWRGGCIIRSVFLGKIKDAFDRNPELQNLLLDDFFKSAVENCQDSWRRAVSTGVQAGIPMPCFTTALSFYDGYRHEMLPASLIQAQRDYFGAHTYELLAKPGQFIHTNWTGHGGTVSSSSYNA

In general, inhibition refers to the relative decrease from the control value, in per cent. On to `CC(=O)OC1CCC2(C)C3=C(CC[C@H]2C1(C)C)[C@@]1(C)CC[C@@H]([C@@H](C)CCC=C(C)C)[C@]1(C)CC3` (stereo partly specified), for which the inhibition in test [1] is -9.29% (inactive).

Take `CNC(C)[C@@H]1CC[C@@H](N)[C@@H](OC2C(O)[C@@H](OC3OC[C@](C)(O)C(NC)[C@H]3O)[C@H](N)C[C@@H]2N)O1` (stereo partly specified): in test [1], the inhibition was 1.04% (inactive).

For `CC(=O)O[C@H]1CC[C@]2(C)[C@H]3CC=C4[C@@H]5CC(C)(C)CC[C@]5(C(=O)O)CC[C@@]4(C)[C@]3(C)CC[C@H]2C1(C)C`, the inhibition in [1] is -0.817% (inactive).

One may read the viability as a read-out of living cells in per cent, often relative to untreated cells. For `CN(C)c1nc(N(C)C)nc(N(C)C)n1`, the viability is 108% (inactive) in [2] (setting [11]); 98.3% (active) in test [2] (setting [12]); 95.7% (active) in test [2] (setting [13]); 87% (active) in test [2] (setting [14]); 112% (inactive) in [2] (setting [15]); 100% (inactive) in test [2] (setting [16]). Further, the viability in test [2] (setting [17]) is 95.8% (active); in [2] (setting [18]) it was 89% (active); in test [2] (setting [19]), 120% (inactive); in [2] (setting [20]), 101% (inactive); in [2] (setting [21]), 101% (inactive); in [2] (setting [22]), 92.4% (active). Besides, the viability in [2] (setting [23]) was 113% (inactive); in test [2] (setting [24]), 100% (inactive); in [2] (setting [25]), 102% (inactive); in test [2] (setting [26]), 96.6% (active); in test [2] (setting [27]) it was 110% (inactive); in [2] (setting [28]), 101% (inactive). In addition, the viability is 103% (inactive) in [2] (setting [29]); 106% (inactive) in test [2] (setting [30]); 107% (inactive) in test [2] (setting [31]); 108% (inactive) in [2] (setting [32]); 108% (inactive) in test [2] (setting [33]); 99.9% (active) in test [2] (setting [34]). Moreover, the viability in test [2] (setting [35]) is 96.8% (active); in [2] (setting [36]), 67.8% (active); in [2] (setting [37]), 78.5% (active); in [2] (setting [38]) it was 28.8% (active); in [2] (setting [39]), 109% (inactive); in test [2] (setting [40]) it was 97.9% (active). In addition, the viability was 107% (inactive) in test [2] (setting [41]) and 98.6% (active) in test [2] (setting [42]).

Turning to `CCc1ccc(CCOc2ccc(CC3SC(=O)NC3=O)cc2)nc1` (stereo unspecified), the viability was 119% (inactive) in [2] (setting [11]); 118% (inactive) in test [2] (setting [12]); 88.4% (active) in test [2] (setting [13]); 95.9% (active) in test [2] (setting [14]); 120% (inactive) in [2] (setting [15]); 116% (inactive) in test [2] (setting [16]). In addition, the viability in test [2] (setting [17]) is 97.3% (active); in [2] (setting [18]), 100% (inactive); in test [2] (setting [19]), 108% (inactive); in test [2] (setting [20]), 126% (inactive); in [2] (setting [21]) it was 102% (inactive); in test [2] (setting [22]), 105% (inactive). Also, the viability was 120% (inactive) in [2] (setting [23]); 126% (inactive) in [2] (setting [24]); 105% (inactive) in [2] (setting [25]); 104% (inactive) in test [2] (setting [26]); 124% (inactive) in test [2] (setting [27]); 113% (inactive) in test [2] (setting [28]). Besides, the viability was 101% (inactive) in test [2] (setting [29]); 110% (inactive) in [2] (setting [30]); 105% (inactive) in [2] (setting [31]); 115% (inactive) in [2] (setting [32]); 103% (inactive) in test [2] (setting [33]); 113% (inactive) in test [2] (setting [34]). Moreover, the viability was 111% (inactive) in test [2] (setting [35]); 123% (inactive) in test [2] (setting [36]); 104% (inactive) in [2] (setting [37]); 118% (inactive) in test [2] (setting [38]); 105% (inactive) in test [2] (setting [39]); 123% (inactive) in test [2] (setting [40]). Moreover, the viability in [2] (setting [41]) was 103% (inactive); in test [2] (setting [42]), 111% (inactive).

With `CC1=C(CCC(=O)O)c2cc3nc(cc4[nH]c(cc5[nH]c(cc1n2)c(C)c5C(C)O)c(C)c4C(C)O)C(C)=C3CCC(=O)O` (stereo unspecified), the inhibition in [1] was 12.1% (inactive). Further, the red/green cell ratio (normalised) in [3] was 1.39 (inactive). In addition, the normalised cell number in test [3] (setting [43]) came to 0.93; in [3] (setting [44]) it was 1.29.

Regarding `O=C(O[C@@H]1Cc2c(O)cc(O)cc2O[C@@H]1c1cc(O)c(O)c(O)c1)c1cc(O)c(O)c(O)c1`, the parasite load remaining in test [4] was 87.1% (inactive). Moreover, the viability is 76.9% in test [4]; 112% (inactive) in test [2] (setting [11]); 121% (inactive) in test [2] (setting [12]); 103% (inactive) in [2] (setting [13]); 104% (inactive) in test [2] (setting [14]); 120% (inactive) in [2] (setting [15]). The viability in test [2] (setting [16]) was 118% (inactive); in test [2] (setting [17]), 73.5% (active); in [2] (setting [18]), 91% (active); in test [2] (setting [19]), 123% (inactive); in [2] (setting [20]), 116% (inactive); in test [2] (setting [21]), 90.4% (active). The viability in [2] (setting [22]) was 107% (inactive); in test [2] (setting [23]) it was 104% (inactive); in [2] (setting [24]) it was 117% (inactive); in test [2] (setting [25]) it was 82.9% (active). The fluorescence ratio in test [5] is 0.63 (active); in test [8], 0.8 (active). Besides, the inhibition in test [6] is -3.56% (inactive); in [7] it was 32.2% (active); in test [1] it was 15.4% (inactive). In addition, in [9], the mean signal was 222 (inactive). Also, the red/green cell ratio (normalised) in [3] was 1.15 (inactive). In addition, the normalised cell number in [3] (setting [43]) worked out at 0.79; in test [3] (setting [44]), 0.91. In addition, the fold change in [10] (stronger effect = lower value, cell number ratio, induced over uninduced) was 0.998 (inactive); in [10] (measured here: relative caspase fold change +Dox/-Dox) it was 0.749. Also, the cell count in test [10] (measured here: total cells with miR-34 induction, stronger effect = lower value) was 5870; in [10] (measured here: total cells without miR-34 induction), 5880.
